{"source": "PubChem BioAssay (NCATS)", "key": {"Furin (Homo sapiens)": {"target": "Furin (Homo sapiens) (UniProt P09958)", "sequence (P09958 whole entry, looked up)": "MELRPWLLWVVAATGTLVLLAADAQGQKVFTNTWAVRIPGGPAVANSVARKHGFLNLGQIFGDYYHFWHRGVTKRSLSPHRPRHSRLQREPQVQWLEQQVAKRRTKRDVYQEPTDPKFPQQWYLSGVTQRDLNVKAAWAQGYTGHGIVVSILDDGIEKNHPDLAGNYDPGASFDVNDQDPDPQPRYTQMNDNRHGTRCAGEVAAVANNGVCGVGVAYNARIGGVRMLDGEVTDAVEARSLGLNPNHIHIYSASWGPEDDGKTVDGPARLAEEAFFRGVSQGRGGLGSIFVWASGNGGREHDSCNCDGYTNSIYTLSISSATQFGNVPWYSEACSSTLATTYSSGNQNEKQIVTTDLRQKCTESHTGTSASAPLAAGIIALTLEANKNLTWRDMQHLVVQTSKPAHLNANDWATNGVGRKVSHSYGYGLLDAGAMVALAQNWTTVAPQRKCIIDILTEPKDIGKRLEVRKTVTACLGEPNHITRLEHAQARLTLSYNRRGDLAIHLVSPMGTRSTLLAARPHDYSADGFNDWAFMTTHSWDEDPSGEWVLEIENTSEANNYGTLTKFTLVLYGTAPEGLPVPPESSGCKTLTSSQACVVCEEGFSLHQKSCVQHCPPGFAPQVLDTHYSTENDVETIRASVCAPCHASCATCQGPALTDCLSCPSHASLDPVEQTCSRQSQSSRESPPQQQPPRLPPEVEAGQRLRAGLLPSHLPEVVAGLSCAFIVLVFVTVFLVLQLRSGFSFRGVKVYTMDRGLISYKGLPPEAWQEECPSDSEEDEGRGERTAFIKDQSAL", "experiment": "Furin counterscreen qHTS for Zika virus inhibitors (AID 1347149); further: nearly all actives have a fitted effect of over 70% in size; further: potency means the concentration at half of the fitted maximal effect;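 on activity change, negative = inhibition: purified recombinant full-length human furin enzyme at 5 nM; top concentration of the series differs between compounds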", "how_it_was_run": "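Fluorogenic cleavage of BOC-RVRR-AMC (2 microM final, Km ~15 µM) was monitored (ex 340, em 450 nm) at 37C after 15 min RT preincubation of 5 nM furin with compounds in HEPES pH 7.0 buffer with CaCl2 and Triton X-100. Percent inhibition was fitted to a 4-parameter Hill curve.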"}, "[1]": {"experiment": "Confirmatory screen GU Rhodamine qHTS for Zika virus inhibitors qHTS (AID 1347157); further: nearly all actives have a fitted effect of over 70% in size; further: potency means the concentration at half of the fitted maximal effect", "how_it_was_run": "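Compounds, tested up to 114 microM, were incubated for 15 minutes with 25 nM unlinked NS2B-NS3 protease at pH 8.0. Cleavage of 1.5 microM Rhodamine110 substrate was then followed by fluorescence for 15 minutes.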"}, "[2]": {"experiment": "ZIKV-mCherry secondary qHTS for Zika virus inhibitors (AID 1347158); further: top concentration of the series differs between compounds", "how_it_was_run": "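After overnight seeding at 37 °C, Vero cells receive compound and then ZIKV-mCherry (MOI 1). Following 48-72 h infection, cells are fixed, counterstained with Hoechst, and imaged; percent infected cells is derived from an mCherry intensity cut-off of 450 RFU.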"}, "[3]": {"experiment": "Confirmatory screen NINDS Rhodamine qHTS for Zika virus inhibitors (AID 1347161); further: nearly all actives have a fitted effect of over 60% in size; further: potency means the concentration at half of the fitted maximal effect;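 on activity change, negative = inhibition: purified Zika NS2B-NS3 protease with linked NS2B cofactor domain and Rhodamine110 peptide substrate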", "how_it_was_run": "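Aprotinin served as in-plate control. Conditions: 25 nM linked NS2B-NS3, pH 8.0 Tris buffer, titrated compounds, 15 min preincubation and 15 min reaction with 1.5 microM Rhod110 substrate at room temperature.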"}, "[4]": {"test_system": "Zika virus NS2B-NS3 protease (linked)", "experiment": "384 well plate NINDS AMC confirmatory qHTS for Zika virus inhibitors (AID 1347163); further: nearly all actives have a fitted effect of over 50% in size; further: potency means the concentration at half of the fitted maximal effect;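 on activity change, negative = inhibition: fluorescence of AMC released from Ac-VKTGKR-AMC peptide cleaved by the protease; top concentration of the series differs between compounds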", "how_it_was_run": "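Linked protease 5/30/60 nM final; cpds up to 1 mM final, ~15 min preinc. Substrate Ac-VKTGKR-AMC 30 microM final. RT, dark, 25 min; FI ex 355/em 460; normalized to no-enzyme/no-inhibitor ctrls.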"}, "[5]": {"test_system": "Zika virus NS2B-NS3 protease (linked construct)", "experiment": "384 well plate NINDS Rhodamine confirmatory qHTS for Zika virus inhibitors (AID 1347164); further: potency means the concentration at half of the fitted maximal effect; nearly all actives have a fitted effect of over 65% in size", "how_it_was_run": "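Linked protease at a final 5 nM, 30 nM or 60 nM was preincubated ~15 min with compounds, then given 10 microM Ac-LKRR-Rhodamine 110. Fluorescence (ex 485/em 538 nm) after 25 min in the dark at room temperature.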"}, "[6]": {"experiment": "Tertiary RLuc qRT-PCR qHTS assay for Zika virus inhibitors (AID 1347169); further: top concentration of the series differs between compounds; nearly all actives have a fitted effect of over 55% in size", "how_it_was_run": "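Vero cells (1,000 per well) plated overnight at 37 degrees C, treated with compound in DMSO, then infected with recombinant ZIKV-RLuc (Cambodian) at MOI 1-2 for 48-72 hrs. Live-cell Renilla luciferase substrate added; luminescence read after 1-1.5 hrs.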"}, "[7]": {"target": "Calcium and integrin-binding protein 1 (Homo sapiens) (UniProt Q99828)", "sequence (Q99828 whole entry, looked up)": "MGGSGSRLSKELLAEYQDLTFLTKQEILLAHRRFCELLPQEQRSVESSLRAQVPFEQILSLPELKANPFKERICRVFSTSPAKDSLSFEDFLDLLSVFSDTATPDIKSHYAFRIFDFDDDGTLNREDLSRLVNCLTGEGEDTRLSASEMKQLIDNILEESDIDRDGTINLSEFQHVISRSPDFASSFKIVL", "experiment": "Primary qHTS for Identification of Calcium Integrin Binding Protein 1 (CIB1) Competitor (AID 1508620); further: top concentration of the series differs between compounds", "how_it_was_run": "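Fluorescence polarization competition: GST-tagged CIB1 (1 uM final) preincubated with compound 15 min at room temperature, then FITC-labelled alphaIIb peptide (100 nM final) added. After 15 min at room temperature, polarization read at Ex 480/Em 540.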"}, "[8]": {"target": "Cytochrome P450 3A4 (Homo sapiens) (UniProt P08684)", "sequence (P08684 whole entry, looked up)": "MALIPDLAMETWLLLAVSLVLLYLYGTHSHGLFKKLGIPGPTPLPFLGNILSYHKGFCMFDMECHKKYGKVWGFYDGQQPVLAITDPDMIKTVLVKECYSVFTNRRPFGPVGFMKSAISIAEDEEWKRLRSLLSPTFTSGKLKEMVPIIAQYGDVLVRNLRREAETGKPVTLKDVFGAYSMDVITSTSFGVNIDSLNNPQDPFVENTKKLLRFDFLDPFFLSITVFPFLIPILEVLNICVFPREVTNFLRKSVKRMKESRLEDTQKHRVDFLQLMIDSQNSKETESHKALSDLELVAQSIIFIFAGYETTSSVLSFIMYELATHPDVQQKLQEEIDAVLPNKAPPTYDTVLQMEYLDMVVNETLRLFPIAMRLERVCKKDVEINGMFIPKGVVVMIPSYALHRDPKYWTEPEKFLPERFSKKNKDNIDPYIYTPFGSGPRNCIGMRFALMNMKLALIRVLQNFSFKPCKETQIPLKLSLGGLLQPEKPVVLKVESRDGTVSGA", "experiment": "qHTS Assay for Activators of Cytochrome P450 3A4 (AID 885); further: nearly all actives have a fitted effect of over 65% in size", "how_it_was_run": "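20nM CYP3A4 + 25uM Luciferin-PPXE (=KM), 200mM KPO4; cpd 10 min RT; NADPH regen, 60 min RT; stop w/ detection buffer, 20 min; luminescence. Normalized to 57 uM ketoconazole.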"}, "[9]": {"experiment": "qHTS Assay for Lipid Storage Modulators (AID 1519; calls by dose curve)", "settings": "Drosophila S3 cells, BODIPY lipid droplet/cell ratio, laser cytometry, cells loaded with oleic acid", "how_it_was_run": "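Cells seeded at 5,000 per well were treated with compounds over a concentration series and loaded with oleic acid (400 uM, as added). Lipid droplet fluorescence (488 nm excitation, 500-530 nm channel) was read by laser-scanning cytometry and normalized to 20 uM Triacsin C.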"}, "[10]": {"target": "Rap guanine nucleotide exchange factor 3 (Homo sapiens) (UniProt O95398)", "sequence (O95398 whole entry, looked up)": "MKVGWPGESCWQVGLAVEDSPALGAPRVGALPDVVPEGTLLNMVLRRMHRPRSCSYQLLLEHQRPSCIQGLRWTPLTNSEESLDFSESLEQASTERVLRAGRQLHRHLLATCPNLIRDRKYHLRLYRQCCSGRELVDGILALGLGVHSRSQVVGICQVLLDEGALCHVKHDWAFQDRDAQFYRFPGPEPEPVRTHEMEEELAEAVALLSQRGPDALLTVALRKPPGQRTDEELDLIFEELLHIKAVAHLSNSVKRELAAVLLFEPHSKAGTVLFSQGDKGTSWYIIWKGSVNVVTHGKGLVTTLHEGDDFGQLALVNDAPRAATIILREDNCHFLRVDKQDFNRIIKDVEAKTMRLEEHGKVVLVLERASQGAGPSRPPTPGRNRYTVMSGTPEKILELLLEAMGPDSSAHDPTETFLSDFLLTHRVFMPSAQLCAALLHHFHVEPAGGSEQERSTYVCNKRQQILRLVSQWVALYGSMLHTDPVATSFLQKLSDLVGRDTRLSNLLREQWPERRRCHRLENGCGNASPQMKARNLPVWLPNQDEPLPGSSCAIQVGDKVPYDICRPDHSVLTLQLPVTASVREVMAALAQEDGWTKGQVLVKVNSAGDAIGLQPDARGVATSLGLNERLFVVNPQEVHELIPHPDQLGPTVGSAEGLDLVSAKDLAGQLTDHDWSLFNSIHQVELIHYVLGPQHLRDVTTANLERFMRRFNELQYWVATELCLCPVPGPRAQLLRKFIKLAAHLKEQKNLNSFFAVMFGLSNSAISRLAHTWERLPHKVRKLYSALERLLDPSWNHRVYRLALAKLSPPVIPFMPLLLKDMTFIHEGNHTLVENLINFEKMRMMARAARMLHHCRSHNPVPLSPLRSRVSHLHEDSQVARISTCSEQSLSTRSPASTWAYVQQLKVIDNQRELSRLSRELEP", "experiment": "Confirmatory qHTS for agonist of cAMP-regulated guanine nucleotide exchange factor 3 (EPAC1) (AID 1645881);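 further: EPAC1 catalysed release of BODIPY-GDP from Rap1B seen as fluorescence loss; nearly all actives have a fitted effect of over 75% in size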"}, "[11]": {"target": "Rap guanine nucleotide exchange factor 4 (Homo sapiens) (UniProt Q8WZA2)", "sequence (Q8WZA2 whole entry, looked up)": "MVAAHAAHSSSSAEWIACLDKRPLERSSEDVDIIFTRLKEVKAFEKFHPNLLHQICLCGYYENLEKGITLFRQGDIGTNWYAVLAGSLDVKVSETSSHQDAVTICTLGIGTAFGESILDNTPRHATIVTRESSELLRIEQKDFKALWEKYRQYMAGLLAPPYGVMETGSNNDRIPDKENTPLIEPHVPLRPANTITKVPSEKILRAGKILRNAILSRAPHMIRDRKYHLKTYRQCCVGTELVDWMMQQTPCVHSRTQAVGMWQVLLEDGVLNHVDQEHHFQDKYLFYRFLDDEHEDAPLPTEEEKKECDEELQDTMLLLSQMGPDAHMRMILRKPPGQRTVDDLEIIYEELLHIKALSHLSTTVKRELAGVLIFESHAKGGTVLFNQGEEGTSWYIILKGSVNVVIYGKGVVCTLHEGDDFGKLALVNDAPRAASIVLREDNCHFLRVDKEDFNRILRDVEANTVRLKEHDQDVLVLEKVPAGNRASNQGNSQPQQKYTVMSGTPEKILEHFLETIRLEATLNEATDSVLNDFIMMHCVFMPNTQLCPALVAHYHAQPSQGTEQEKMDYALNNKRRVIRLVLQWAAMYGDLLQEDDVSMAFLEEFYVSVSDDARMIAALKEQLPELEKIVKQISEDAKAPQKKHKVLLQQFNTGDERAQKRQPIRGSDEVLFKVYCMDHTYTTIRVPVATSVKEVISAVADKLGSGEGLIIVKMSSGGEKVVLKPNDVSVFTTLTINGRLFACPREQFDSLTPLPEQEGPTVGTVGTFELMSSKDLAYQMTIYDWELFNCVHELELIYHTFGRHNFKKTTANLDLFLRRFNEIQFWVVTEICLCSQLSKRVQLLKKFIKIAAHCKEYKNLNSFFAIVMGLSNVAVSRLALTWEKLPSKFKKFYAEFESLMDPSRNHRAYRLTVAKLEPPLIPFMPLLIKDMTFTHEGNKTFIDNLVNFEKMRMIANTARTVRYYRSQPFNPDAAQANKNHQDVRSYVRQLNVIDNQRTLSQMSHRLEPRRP", "experiment": "Confirmatory qHTS for agonist of cAMP-regulated guanine nucleotide exchange factor 4 (EPAC2) (AID 1645884);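 further: nucleotide exchange releases bodipy-GDP from Rap1 and this lowers its fluorescence; nearly all actives have a fitted effect of over 65% in size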"}, "[12]": {"target": "Rap guanine nucleotide exchange factor 4 (Homo sapiens) (UniProt Q8WZA2)", "experiment": "Confirmatory qHTS for antagonist of cAMP-regulated guanine nucleotide exchange factor 4 (EPAC2) (AID 1645885); further: nearly all actives have a fitted effect of over 25% in size"}, "[13]": {"target": "Rap guanine nucleotide exchange factor 3 (Homo sapiens) (UniProt O95398)", "experiment": "Counterscreen qHTS for antagonist of cAMP-regulated guanine nucleotide exchange factor 3 (EPAC1) (AID 1645888);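 further: fluorescence loss as bound BODIPY-GDP is released from Rap1B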", "how_it_was_run": "(§1)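 Rap1B–BODIPY-GDP (250 nM) with 50 uM GDP; compounds pin-transferred to 9.74 nM–152 uM final (activator) or from 7.32 nM upwards (inhibitor). Fluorescence Ex/Em 480/540 nm read at 5 and 30 min, then after adding cAMP or buffer, at room temperature.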"}, "[14]": {"target": "Rap guanine nucleotide exchange factor 3 (Homo sapiens) (UniProt O95398)", "experiment": "Counterscreen qHTS for agonist of cAMP-regulated guanine nucleotide exchange factor 3 (EPAC1) (AID 1645889)", "how_it_was_run": "as §1"}}, "note": "Records with an inconclusive call do not appear. Entries that show only a call come without a potency. Active and inactive are the calls of the source. Unless noted, the call rests on the fitted dose curve; in most records, active means well fitted curve in the direction sought with a large enough effect; inconclusive means small, poorly fitted or top-dose-only effect, or another doubt; inactive means no such curve, though single readings can be large; an effect the other way counts as inactive or inconclusive.", "data": [{"compound": "O=C(COC(=O)c1cccc(NC(=O)c2ccc(Br)cc2)c1)c1ccc(Br)cc1", "values": [{"measurement": "Potency", "setting": "Furin (Homo sapiens)", "value": "inactive"}, {"measurement": "Potency", "setting": "[1]", "value": "inactive"}]}, {"compound": "O=C(O)c1ccc(C2Nc3ccccc3-c3nnc(SCc4ccc(Cl)cc4)nc3O2)cc1", "note": "(stereo not given)", "values": [{"measurement": "Potency", "setting": "Furin (Homo sapiens)", "value": "inactive"}, {"measurement": "Potency", "setting": "[1]", "value": "20 µM (active)"}, {"measurement": "Potency", "setting": "[2]", "value": "inactive"}, {"measurement": "Potency", "setting": "[3]", "value": "15.8 µM (active)"}, {"measurement": "Potency", "setting": "[4]", "value": "316 µM (active)"}, {"measurement": "Potency", "setting": "[5]", "value": "89.1 µM (active)"}, {"measurement": "Potency", "setting": "[6]", "value": "inactive"}]}, {"compound": "O=C(O)c1cc(-c2ccc(C(F)(F)F)cc2)nc2n[nH]c(-c3ccccc3)c12", "values": [{"measurement": "Potency", "setting": "Furin (Homo sapiens)", "value": "52.7 µM (active)"}, {"measurement": "Potency", "setting": "[1]", "value": "63.1 µM (active)"}, {"measurement": "Potency", "setting": "[2]", "value": "inactive"}, {"measurement": "Potency", "setting": "[3]", "value": "50.1 µM (active)"}, {"measurement": "Potency", "setting": "[4]", "value": "inactive"}, {"measurement": "Potency", "setting": "[5]", "value": "141 µM (active)"}, {"measurement": "Potency", "setting": "[6]", "value": "inactive"}]}, {"compound": "Cc1oc2c(cc(NS(=O)(=O)c3ccc(Cl)cc3)c3ccccc32)c1C(=O)OCc1ccccc1", "values": [{"measurement": "Potency", "setting": "Furin (Homo sapiens)", "value": "inactive"}, {"measurement": "Potency", "setting": "[1]", "value": "28.2 µM (active)"}, {"measurement": "Potency", "setting": "[2]", "value": "inactive"}, {"measurement": "Potency", "setting": "[3]", "value": "39.8 µM (active)"}]}, {"compound": "O=S(=O)(Nc1ccc(Cl)cc1)c1ccc(NS(=O)(=O)c2ccc3c(c2)OCCO3)cc1", "values": [{"measurement": "Potency", "setting": "Furin (Homo sapiens)", "value": "inactive"}, {"measurement": "Potency", "setting": "[1]", "value": "44.7 µM (active)"}, {"measurement": "Potency", "setting": "[3]", "value": "35.5 µM (active)"}, {"measurement": "Potency", "setting": "[5]", "value": "31.6 µM (active)"}]}, {"compound": "O=C(OCC#CCSc1nnc(-c2cccc3ccccc23)o1)c1cccc(C(F)(F)F)c1", "values": [{"measurement": "Potency", "setting": "Furin (Homo sapiens)", "value": "37.3 µM (active)"}, {"measurement": "Potency", "setting": "[1]", "value": "inactive"}, {"measurement": "Potency", "setting": "[3]", "value": "inactive"}, {"measurement": "Potency", "setting": "[6]", "value": "inactive"}, {"measurement": "outcome", "setting": "[7]", "value": "inactive"}]}, {"compound": "O=C(CSc1ncccc1C(=O)Oc1ccccc1Cl)Nc1ccccc1Cl", "values": [{"measurement": "Potency", "setting": "Furin (Homo sapiens)", "value": "inactive"}, {"measurement": "Potency", "setting": "[1]", "value": "inactive"}, {"measurement": "Potency", "setting": "[3]", "value": "inactive"}, {"measurement": "Potency", "setting": "[6]", "value": "inactive"}]}, {"compound": "O=C(Nc1ccccc1C(=O)OCc1cc(=O)n2nc(C3CC3)sc2n1)c1cccc(F)c1", "values": [{"measurement": "Potency", "setting": "Furin (Homo sapiens)", "value": "inactive"}, {"measurement": "Potency", "setting": "[1]", "value": "inactive"}, {"measurement": "Potency", "setting": "[3]", "value": "inactive"}, {"measurement": "Potency", "setting": "[6]", "value": "inactive"}]}, {"compound": "COc1ccc(-c2cc(=O)c3c(O)cc(O)c(-c4cc(-c5cc(=O)c6c(O)cc(O)cc6o5)ccc4OC)c3o2)cc1", "values": [{"measurement": "Potency", "setting": "[8]", "value": "inactive"}, {"measurement": "activity change, negative = inhibition", "setting": "[9]; at 57.5 µM (top of the series)", "value": "6.01% (inactive)"}, {"measurement": "max response", "setting": "[9]; measured here: cell count channel max response", "value": -20.7, "unit": "%"}, {"measurement": "max response", "setting": "[9]; measured here: lipid channel max response", "value": -15.6, "unit": "%"}, {"measurement": "Potency", "setting": "Furin (Homo sapiens)", "value": "inactive"}, {"measurement": "Potency", "setting": "[1]", "value": "25.1 µM (active)"}, {"measurement": "Potency", "setting": "[3]", "value": "25.1 µM (active)"}, {"measurement": "Potency", "setting": "[4]", "value": "112 µM (active)"}, {"measurement": "Potency", "setting": "[6]", "value": "inactive"}]}, {"compound": "O=C(OCC#CCSc1nnc(-c2cccc3ccccc23)o1)c1sc2ccccc2c1Cl", "values": [{"measurement": "Potency", "setting": "Furin (Homo sapiens)", "value": "46.9 µM (active)"}, {"measurement": "Potency", "setting": "[1]", "value": "inactive"}, {"measurement": "Potency", "setting": "[3]", "value": "inactive"}, {"measurement": "Potency", "setting": "[6]", "value": "inactive"}, {"measurement": "outcome", "setting": "[7]", "value": "inactive"}]}, {"compound": "O=C(O)CCc1ccc(-c2ccc(Cl)cc2)n1-c1cccc(C(F)(F)F)c1", "values": [{"measurement": "Potency", "setting": "Furin (Homo sapiens)", "value": "inactive"}, {"measurement": "Potency", "setting": "[1]", "value": "7.08 µM (active)"}, {"measurement": "Potency", "setting": "[3]", "value": "11.2 µM (active)"}, {"measurement": "Potency", "setting": "[5]", "value": "44.7 µM (active)"}, {"measurement": "outcome", "setting": "[10]", "value": "inactive"}, {"measurement": "outcome", "setting": "[11]", "value": "inactive"}, {"measurement": "activity change, negative = inhibition", "setting": "[12]", "value": "25.6% [at 12.7 µM] (inactive)"}, {"measurement": "outcome", "setting": "[13]", "value": "inactive"}, {"measurement": "Potency", "setting": "[14]", "value": "inactive"}]}, {"compound": "O=C(OCC#CCSc1nnc(-c2cccc3ccccc23)o1)c1ccc(SC(F)(F)F)cc1", "values": [{"measurement": "Potency", "setting": "Furin (Homo sapiens)", "value": "52.7 µM (active)"}, {"measurement": "Potency", "setting": "[1]", "value": "inactive"}, {"measurement": "Potency", "setting": "[3]", "value": "inactive"}, {"measurement": "Potency", "setting": "[6]", "value": "inactive"}, {"measurement": "outcome", "setting": "[7]", "value": "inactive"}]}]}
